This note sets out measurements from PubChem BioAssay (Tox21).

Assay [1] is described as follows: qHTS assay to identify small molecule agonists of the androgen receptor (AR) signaling pathway in the presence of an antagonist - cell viability counter screen (AID 1259379). Also: nearly all actives have a fitted effect of over 25% in size. Also: potency is read from the fitted curve at half-maximal effect. Put shortly: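 Counter screen for cell viability run in parallel with the AR agonist-mode luciferase assay. MDA-kb2 cells were co-treated with nilutamide (3.0uM final) and compounds, then incubated 16 hr at 37C, and CellTiter-Fluor fluorescence was measured.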

A short description of assay [2]: qHTS assay to identify small molecule agonists of the estrogen receptor beta (ER-beta) signaling pathway - cell viability counter screen (AID 1259380). Also: nearly all actives have a fitted effect of over 30% in size. Also: potency is read from the fitted curve at half-maximal effect. The method, boiled down:
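In this qHTS counter screen, HEK293T cells carrying an ER-beta/UAS beta-lactamase reporter, grown in 2% charcoal-stripped FBS, received compound for 16 hr; ATP-based CellTiter-Glo luminescence was then read after 30 min at room temperature.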
For orientation: qHTS replaces the single test concentration by a dilution series.

Assay [3] in a line: qHTS assay to identify small molecule antagonists of the estrogen receptor beta (ER-beta) signaling pathway - cell viability counter screen (AID 1259382). Also: nearly all actives have a fitted effect of over 55% in size. Also: potency is read from the fitted curve at half-maximal effect. Put shortly:
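HEK293T ER-beta-UAS-bla, 2% charcoal-stripped FBS; compounds + 1nM E2 16 hr 37C; CellTiter-Glo luminescence, 30 min RT.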

Assay [4] in a line: qHTS assay to identify small molecule agonists or antagonists of the thyroid stimulating hormone receptor (TSHR) signaling pathway - wild type cell line counter screen (AID 1259384; calls by dose curve). The method, boiled down: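 Wild-type Hek293 cells, 800/well, 18 h at 37C, then compound with Ro20-1724 for 30 min RT. cAMP by HTRF (cAMP-d2/anti-cAMP cryptate), 1 h RT, fluorescence read. 15 concentrations, triplicates.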

Assay [5] deals with Thyrotropin receptor (Homo sapiens) (UniProt P16473). In words: qHTS assay to identify small molecule antagonists of the thyroid stimulating hormone receptor (TSHR) signaling pathway (AID 1259385; calls by dose curve; also: nearly all actives have a fitted effect of over 20% in size). The method, boiled down:
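TSHR-HEK293 cells (800/well) plated 18 h, then compounds with Ro20-1724 and TSH at 1.5 ng/mL final, 30 min at room temperature. cAMP quantified by HTRF (cAMP-d2/anti-cAMP-cryptate, 1 h); 15 concentrations in triplicate.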

Assay [6] can be described thus: qHTS assay to identify small molecule agonists of the estrogen receptor alpha (ER-alpha) signaling pathway in the presence of an antagonist - cell viability counter screen (AID 1259386).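 Also: cells exposed to compounds for 22 h at 37 °C before the viability read; nearly all actives have a fitted effect of over 30% in size.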 Also: potency is read from the fitted curve at half-maximal effect. The method, boiled down:
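Steps: 5-day stripped-FBS culture; seed and incubate 24hr; add ICI-182,780 (10.0nM final); pin 15-point compound titration; incubate 22hr at 37C; add CellTiter-Fluor at 21hr; read fluorescence.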

In assay [7] the target is Progesterone receptor (Homo sapiens) (UniProt P06401). The experiment in a line: qHTS assay to identify small molecule agonists of the progesterone receptor (PR) signaling pathway (AID 1346784; calls by dose curve; also: nearly all actives have a fitted effect of over 30% in size; also: potency is read from the fitted curve at half-maximal effect). The method, boiled down: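 PR-UAS-bla HEK 293T cells (beta-lactamase reporter under UAS) in 2% charcoal-stripped FBS, dosed with 23 nL compound after 6 hr, incubated 16hr at 37C. LiveBLAzer B/G FRET substrate added, fluorescence read after 2 hours.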

For assay [8] the target is unchanged. In words: qHTS assay to identify small molecule antagonists of the progesterone receptor (PR) signaling pathway (AID 1346795; active = well fitted inhibition curve with a large enough effect in the signal ratio in the repeat runs, not every such curve was filed as active; the % refers to the signal ratio; also: potency is read from the fitted curve at half-maximal effect). Put shortly: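 PR-UAS-bla HEK293T cells with beta-lactamase reporter under UAS control, in 2% charcoal-stripped FBS, treated with compounds plus 1 nM promegestone (R5020, final) for 16 hr at 37C. Read-out: FRET beta-lactamase substrate fluorescence after 2 hr at room temperature.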

Assay [9] is described as follows: qHTS assay to identify small molecule antagonists of the progesterone receptor (PR) signaling pathway - cell viability counter screen (AID 1346798). Also: nearly all actives have a fitted effect of over 50% in size. Also: potency is read from the fitted curve at half-maximal effect. The method, boiled down:
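PR-UAS-bla HEK293T cells, 3,000/well in 2% charcoal-stripped FBS medium, dosed with compounds plus R5020 agonist and incubated 16 h at 37C. Viability then measured in the same wells by CellTiter-Glo luminescence after 30 min at RT.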

Assay [10] can be described thus: qHTS assay to identify small molecule agonists of the progesterone receptor (PR) signaling pathway - cell viability counter screen (AID 1346799; calls by dose curve; also: nearly all actives have a fitted effect of over 45% in size; also: potency is read from the fitted curve at half-maximal effect). Put shortly: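 Counter screen in the PR-UAS-bla HEK293T wells (2% charcoal-stripped FBS, 16 h compound exposure at 37 C) after the bla read. CellTiter-Glo added, 30 min at room temperature, luminescence read as cell viability.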

Assay [11] can be described thus: qHTS assay to identify small molecule antagonists of the TGF-beta/Smad signaling pathway - cell viability counter screen (AID 1346824). Also: nearly all actives have a fitted effect of over 50% in size. The method, boiled down: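 SBE-bla HEK 293T cells, incubated overnight, then compound plus 0.25 ng/mL TGF-beta1 (stock added) for 5 hr at 37 C. Viability was read in the same wells by CellTiter-Glo luminescence after 30 min at room temperature.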

Assay [12] in a line: qHTS assay to identify small molecule agonists of the TGF-beta/Smad signaling pathway - cell viability counter screen (AID 1346829). Also: top concentration of the series differs between compounds; nearly all actives have a fitted effect of over 45% in size. Put shortly: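 Cytotoxicity counter screen: CellTiter-Glo luminescence (30 min, room temperature) measured in the SBE-bla HEK 293T reporter wells after 5 hr compound treatment at 37 C and the 2 hr substrate step.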
Assay [13] is described as follows: qHTS assay to identify small molecule agonists of the TGF-beta/Smad signaling pathway (AID 1346859; active = well fitted activation curve with a large enough effect in the signal ratio in the repeat runs, not every such curve was filed as active; the % refers to the signal ratio; also: series mostly up to about 77 µM). Put shortly:
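SBE-bla HEK293T cells plated overnight, then compound exposure for 5 h at 37 C. Beta-lactamase reporter read with LiveBLAzer B/G FRET substrate after 2 h at room temperature, fluorescence at 405 nm excitation, 460/530 nm emission.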

Assay [14] concerns the target Thyrotropin-releasing hormone receptor (Homo sapiens) (UniProt P34981). The experiment in a line: qHTS assay to identify small molecule antagonists of the thyrotropin-releasing hormone receptor (TRHR) signaling pathway (AID 1346877; active = well fitted inhibition curve with a large enough effect in the repeat runs, not every such curve was filed as active; also: series mostly up to about 51 µM). Put shortly:
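Human TRHR in HEK293 cells; inhibition of the intracellular calcium rise triggered by 1 nM TRH was followed by fluorescence over 3 min. Compounds were run at 15 concentrations, three replicates each.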

Assay [15] has the same target. The experiment in a line: qHTS assay to identify small molecule agonists of the thyrotropin-releasing hormone receptor (TRHR) signaling pathway (AID 1346891; calls by dose curve; also: series mostly up to about 58 µM). The method, boiled down:
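HEK293 cells expressing TRHR plated 18 h at 37 C/5% CO2, calcium dye-loaded 2 h at 37 C, then compound added (agonist mode); kinetic calcium fluorescence read 3 min at 1 s intervals; 15 concentrations in triplicate.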

A short description of assay [16]: Human pregnane X receptor (PXR) small molecule agonists, qHTS cell viability counter screen (AID 1346977). Also: nearly all actives have a fitted effect of over 50% in size. Also: potency is read from the fitted curve at half-maximal effect. Put shortly:
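PXR-Luc HepG2 cells (2,000/well, 5% charcoal-stripped FBS) preincubated 5 hr, then exposed to compounds 24 hr at 37 C. Viability read in the same wells by CellTiter-Fluor fluorescence, reagent added at 23 hr, 1 hr incubation.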

For assay [17], the target named is Estrogen receptor (Homo sapiens) (UniProt P03372). The experiment in a line: qHTS assay to identify small molecule agonists of the estrogen receptor alpha (ER-alpha) signaling pathway in the presence of an antagonist (AID 1259383; calls by dose curve; also: top concentration of the series differs between compounds; nearly all actives have a fitted effect of over 15% in size). Put shortly: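 ER-alpha agonism measured under antagonist challenge: 10.0nM ICI-182,780 (final) plus compound, 15 concentrations, 22hr, VM7Luc4E2 ERE-luciferase cells. Read by luminescence.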

“And” between values parts separate entries of the source, which are not always exact repeats. Identical values can stand only once. Results filed as inconclusive are left out. Where a structure was tested more than once in an assay, its records may differ in their call. The source made the active and inactive calls. Unless noted, calls follow the shape of the dose curve; as a rule, active = well fitted curve in the direction sought with a large enough effect in the repeat runs; inconclusive = weak or mixed curves; inactive = no such curve, though single readings can be large; an effect the other way counts as inactive or inconclusive.

Estrogen receptor (Homo sapiens), sequence (P03372 whole entry, looked up): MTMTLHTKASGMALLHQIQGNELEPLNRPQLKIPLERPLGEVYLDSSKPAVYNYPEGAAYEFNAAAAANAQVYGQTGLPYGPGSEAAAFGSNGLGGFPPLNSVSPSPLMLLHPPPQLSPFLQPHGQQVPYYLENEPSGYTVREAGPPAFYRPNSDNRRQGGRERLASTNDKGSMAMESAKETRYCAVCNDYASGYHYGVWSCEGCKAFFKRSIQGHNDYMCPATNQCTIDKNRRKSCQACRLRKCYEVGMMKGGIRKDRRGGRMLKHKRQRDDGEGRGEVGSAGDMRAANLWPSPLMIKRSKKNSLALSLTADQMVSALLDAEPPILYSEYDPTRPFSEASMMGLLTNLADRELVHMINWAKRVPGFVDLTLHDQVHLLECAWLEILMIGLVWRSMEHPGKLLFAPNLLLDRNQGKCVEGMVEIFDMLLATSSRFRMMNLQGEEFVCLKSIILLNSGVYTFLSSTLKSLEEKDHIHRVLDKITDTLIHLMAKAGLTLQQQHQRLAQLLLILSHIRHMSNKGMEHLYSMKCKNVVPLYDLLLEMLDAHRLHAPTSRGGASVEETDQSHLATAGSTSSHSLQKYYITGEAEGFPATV
Thyrotropin receptor (Homo sapiens), sequence (P16473 whole entry, looked up): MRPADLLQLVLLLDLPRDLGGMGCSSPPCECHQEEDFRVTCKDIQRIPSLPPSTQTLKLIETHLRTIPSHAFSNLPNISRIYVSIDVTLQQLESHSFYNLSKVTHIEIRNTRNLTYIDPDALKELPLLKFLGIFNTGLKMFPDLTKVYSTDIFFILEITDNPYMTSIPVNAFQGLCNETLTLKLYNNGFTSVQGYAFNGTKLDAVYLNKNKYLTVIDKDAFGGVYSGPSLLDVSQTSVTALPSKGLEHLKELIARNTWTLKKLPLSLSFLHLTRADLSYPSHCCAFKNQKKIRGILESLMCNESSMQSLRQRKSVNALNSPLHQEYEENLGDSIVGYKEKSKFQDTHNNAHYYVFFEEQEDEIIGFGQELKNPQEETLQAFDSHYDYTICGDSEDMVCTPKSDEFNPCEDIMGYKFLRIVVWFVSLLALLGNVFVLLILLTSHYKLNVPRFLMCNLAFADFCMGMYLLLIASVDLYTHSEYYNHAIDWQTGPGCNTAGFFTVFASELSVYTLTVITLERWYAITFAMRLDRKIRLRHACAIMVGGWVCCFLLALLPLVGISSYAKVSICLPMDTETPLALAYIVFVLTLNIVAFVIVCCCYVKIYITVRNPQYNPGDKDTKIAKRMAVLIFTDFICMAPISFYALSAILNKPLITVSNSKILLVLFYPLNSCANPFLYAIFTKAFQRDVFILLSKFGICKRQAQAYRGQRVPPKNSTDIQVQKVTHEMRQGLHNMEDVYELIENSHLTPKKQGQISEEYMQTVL
Progesterone receptor (Homo sapiens), sequence (P06401 whole entry, looked up): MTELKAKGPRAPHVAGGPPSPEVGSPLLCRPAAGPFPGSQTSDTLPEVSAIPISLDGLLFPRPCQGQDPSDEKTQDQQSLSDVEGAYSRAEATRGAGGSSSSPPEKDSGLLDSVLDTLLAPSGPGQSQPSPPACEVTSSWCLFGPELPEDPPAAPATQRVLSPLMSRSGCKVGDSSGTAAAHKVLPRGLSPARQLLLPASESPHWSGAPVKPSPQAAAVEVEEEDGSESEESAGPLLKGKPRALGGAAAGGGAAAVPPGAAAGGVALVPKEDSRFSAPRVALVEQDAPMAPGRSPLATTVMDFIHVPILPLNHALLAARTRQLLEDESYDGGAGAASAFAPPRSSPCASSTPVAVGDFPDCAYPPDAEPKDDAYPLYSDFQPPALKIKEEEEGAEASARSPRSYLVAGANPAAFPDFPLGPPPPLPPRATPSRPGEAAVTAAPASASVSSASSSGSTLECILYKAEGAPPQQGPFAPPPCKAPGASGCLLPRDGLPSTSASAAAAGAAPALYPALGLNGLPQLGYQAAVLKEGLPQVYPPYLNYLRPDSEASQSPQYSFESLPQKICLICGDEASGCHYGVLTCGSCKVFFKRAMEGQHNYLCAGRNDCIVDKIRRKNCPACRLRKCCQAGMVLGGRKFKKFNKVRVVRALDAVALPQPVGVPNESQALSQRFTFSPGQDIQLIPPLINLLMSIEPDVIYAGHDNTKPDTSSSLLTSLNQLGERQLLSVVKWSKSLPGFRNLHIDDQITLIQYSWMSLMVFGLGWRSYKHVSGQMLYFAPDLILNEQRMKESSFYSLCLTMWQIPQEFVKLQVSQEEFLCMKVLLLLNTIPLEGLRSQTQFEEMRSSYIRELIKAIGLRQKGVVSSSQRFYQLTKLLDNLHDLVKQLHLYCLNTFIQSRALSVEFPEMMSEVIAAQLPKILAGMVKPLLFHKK
Thyrotropin-releasing hormone receptor (Homo sapiens), sequence (P34981 whole entry, looked up): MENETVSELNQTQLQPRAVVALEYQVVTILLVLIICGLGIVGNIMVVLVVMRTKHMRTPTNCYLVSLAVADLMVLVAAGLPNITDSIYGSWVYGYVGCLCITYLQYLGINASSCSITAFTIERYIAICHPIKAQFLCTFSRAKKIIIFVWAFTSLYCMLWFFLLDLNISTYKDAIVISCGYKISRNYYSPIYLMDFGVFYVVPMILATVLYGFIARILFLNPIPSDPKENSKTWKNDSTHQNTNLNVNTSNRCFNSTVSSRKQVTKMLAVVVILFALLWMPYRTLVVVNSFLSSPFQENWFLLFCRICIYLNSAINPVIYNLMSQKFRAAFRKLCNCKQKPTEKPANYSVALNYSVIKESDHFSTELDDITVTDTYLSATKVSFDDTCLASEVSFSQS

Consider `OC[C@H]1O[C@@H]2O[C@H]3[C@H](O)[C@@H](O)[C@@H](O[C@H]4[C@H](O)[C@@H](O)[C@@H](O[C@H]5[C@H](O)[C@@H](O)[C@@H](O[C@H]6[C@H](O)[C@@H](O)[C@@H](O[C@H]7[C@H](O)[C@@H](O)[C@@H](O[C@H]8[C@H](O)[C@@H](O)[C@@H](O[C@H]1[C@H](O)[C@H]2O)O[C@@H]8CO)O[C@@H]7CO)O[C@@H]6CO)O[C@@H]5CO)O[C@@H]4CO)O[C@@H]3CO`, for which the Potency entry in [1], in assay [3], in [5], in assay [6], in [7] and in assay [8] was “inactive” throughout. Further, the Potency result in assay [9], in assay [11], in assay [12], in assay [14], in [15] and in assay [16] was “inactive” throughout. For the same compound, the Potency was 61.3 µM (active) and inactive in assay [2]; 24.4 µM (active) and inactive in assay [10]. Moreover, the compound was called inactive in assay [4] and in assay [13].

Consider `O=CCCCC=O`, for which the Potency entry in [1], in [2], in [3], in assay [17], in assay [6] and in assay [7] was “inactive” in each case. Besides, the Potency result in assay [8], in [9], in [11], in assay [12], in assay [14] and in assay [15] was “inactive” in each case. In assay [16], the Potency entry was “inactive”. Further, the compound was called inactive in assay [13].

For the compound `COC(=O)C1=C(C)NC(C)=C(C(=O)OCCN(C)Cc2ccccc2)C1c1cccc([N+](=O)[O-])c1` (configuration not stated), the Potency in assay [1] is 60.8 µM (active); in assay [2] it was 68.2 µM (active) and 29.8 µM (active); in assay [3] it was 60.8 µM (active); in [6] it was 54.2 µM (active) and 18.8 µM (active); in assay [9], 30.5 µM (active); in [10], 30.5 µM (active). Besides, in assay [16], the Potency is 27.1 µM (active) and 26.6 µM (active). The Potency result in [17], in [7], in [11], in assay [12], in assay [14] and in assay [15] was “inactive” throughout. In addition, the compound was classed as inactive in assay [4] and in [13].

Regarding `C#C[C@]1(O)CC[C@H]2[C@@H]3CCc4cc(OC)ccc4[C@H]3CC[C@@]21C`, the Potency entry in [1], in assay [5], in assay [6], in assay [9], in [11] and in assay [12] was “inactive” throughout. Moreover, the Potency result in assay [14], in [15] and in assay [16] was “inactive” each time. Besides, the values for the Potency in assay [2] and in assay [7] were 21.7 µM (active) and 7.7 µM (active), respectively. Moreover, the compound was classed as inactive in [4] and in assay [13].

For the compound `O=C(c1ccc(OCCN2CCCCC2)cc1)c1c(-c2ccc(O)cc2)sc2cc(O)ccc12`, the Potency in assay [1] is 61.2 µM (active) and 61.1 µM (active) and 26.6 µM (active); in [2], 54.5 µM (active) and 34.4 µM (active) and 23.7 µM (active); in assay [3], 54.5 µM (active) and 26.6 µM (active); in assay [6] it was 54.5 µM (active) and 30.6 µM (active); in assay [8] it was 30.6 µM (active) and 29.8 µM (active); in [9], 61.2 µM (active) and 61.1 µM (active) and 26.6 µM (active). In addition, the Potency in [10] is 48.6 µM (active) and 68.6 µM (active) and 29.8 µM (active); in assay [16], 21.7 µM (active) and 24.3 µM (active) and 23.7 µM (active). The Potency entry in assay [11] and in [12] was “inactive” in each case.

Regarding `CN(C)C(=N)N=C(N)N`, the Potency result in [1], in assay [2], in [3], in [5], in assay [6] and in [7] was “inactive” each time. In addition, the Potency entry in [8], in assay [9], in assay [11], in [12], in [14] and in assay [15] was “inactive” each time. The Potency entry in [16] was “inactive”. Moreover, the result in [4] and in assay [13] was inactive.

On to `CCC(C)CO` (configuration not stated), for which the Potency entry in [1], in [2], in [3], in assay [17], in [6] and in assay [7] was “inactive” each time. The Potency result in assay [8], in [9], in assay [10], in assay [11], in assay [12] and in assay [16] was “inactive” throughout. Moreover, the compound was classed as inactive in assay [4] and in [13].
